For five compounds, growth results are on record in PubChem BioAssay (NCI).

This is part of a sample that, as a whole, favours compounds with a hit. Of some 83,000 tested, about 20% had one in any assay.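 Step 1: grow cells in 96-well plates. Step 2: add test compound at a single concentration. Step 3: incubate 48 h. Step 4: record percent growth.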 Values without a mark were called inactive. The source made the active and inactive calls. How the source made its calls: active means growth percent below 10; inactive means the rest.

The assay deals with MDA-MB-468 breast. Nature of the assay: NCI-60 one-dose screen, 48 h (100 = growth as untreated, 0 = no growth, -100 = all killed). To be noted: 10 µM unless noted.
As for `CCNc1ncnc2n[nH]nc12`, the growth was 97.2%.

As for `CC1Cc2c(N(C)C)ncnc2N(C)c2ccc(Cl)cc21` (stereo not given), the growth was 28.7%.

In the case of `O=C(/C(=N/O)S(=O)(=O)c1ccccc1)c1cccs1`, the growth was 101%. As for `NCC(=O)NS(=O)(=O)OC[C@H]1O[C@@H](n2cnc3c(N)ncnc32)[C@H](O)[C@@H]1O`, the figure is -34.3% (active); as for `Oc1c(Cl)cc(Cl)c2ccc(Cn3cc(-c4cc(F)cc(F)c4)nn3)nc12`, 38.2%.
